Data reported in PubChem BioAssay (Tox21).
Inconclusive results are not listed. A call without a number means that no potency is given here. Activity calls are given as the source filed them. Calls come from the whole dose curve; as a rule, active = well fitted cell-killing curve with a large enough effect in the repeat runs; inconclusive = weak or mixed curves, or effect the other way; inactive = flat fitted curve, though single readings scatter.

Assay: cAMP Responsive Elements (CRE) small molecule agonists, cell-based qHTS assay: qHTS cell viability counter screen (AID 2060914);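 note: viability read after 3 h of compound exposure; nearly all actives have a fitted effect of over 50% in size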
Conditions: CRE-bla HEK293T viability, CellTiter-Glo luminescence, 5 h; series mostly up to 92.4 µM
Procedure, shortened: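 CRE-bla HEK 293T cells, plated 18 h at 37 °C, were exposed to compounds for 3 h at 37 °C/5% CO2. Viability was then measured in the same wells by CellTiter-Glo luminescence after 30 min at room temperature.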
Potency is the fitted concentration of half-maximal effect.

| Compound | Potency |
| --- | --- |
| CC1(C)CCC[C@]2(C)[C@H]3CC(=O)O[C@]3(C)CC[C@@H]12 | inactive |
| NC(=NCCCCCCN=C(N)/N=C(\N)Nc1ccc(Cl)cc1)/N=C(\N)Nc1ccc(Cl)cc1 | 48.1 µM (active) |
| CCCCCCCCCCCCCc1ccccc1 | inactive |
| O=S1(=O)OC(c2ccc(O)cc2)(c2ccc(O)cc2)c2ccccc21 | inactive |
| CC(C)C(=O)C(C)C | inactive |
| CC1(C)C(=O)N(Br)C(=O)N1Br | inactive |
| CCCCN(CCCC)CC(O)c1cc(Cl)cc2c1-c1ccc(Cl)cc1/C2=C/c1ccc(Cl)cc1 (centres undefined) | inactive |
| NS(=O)(=O)c1cc2c(cc1Cl)NC(CSCc1ccccc1)=NS2(=O)=O | inactive |
| COc1ccc(N)c(OC)c1 | inactive |
| CC(C)(C)c1cc(CCC(=O)OCC(COC(=O)CCc2cc(C(C)(C)C)c(O)c(C(C)(C)C)c2)(COC(=O)CCc2cc(C(C)(C)C)c(O)c(C(C)(C)C)c2)COC(=O)CCc2cc(C(C)(C)C)c(O)c(C(C)(C)C)c2)cc(C(C)(C)C)c1O | inactive |
| CN(C(=O)CN(CCO)CC(=O)N(C)C(C)(C)Cc1ccccc1)C(C)(C)Cc1ccccc1 | inactive |
| CC1=CC(C)C(C=O)C(C)C1 (centres undefined) | inactive |
| NC(=O)c1ccccc1C(N)=O | inactive |
| CCCCCCc1ccc(N)cc1 | inactive |
| CCOC(=O)c1c(C)n(C)c2ccc(O)cc12 | inactive |
| OCCC(F)(F)C(F)(F)C(F)(F)C(F)(F)C(F)(F)C(F)(F)C(F)(F)C(F)(F)F | inactive |
| Cc1c(N(C)CS(=O)(=O)O)c(=O)n(-c2ccccc2)n1C | inactive |
| C/C=C1/C(=O)C[C@H]2[C@@H]3CCC4=CC(=O)CC[C@]4(C)[C@H]3CC[C@]12C | inactive |
| O=C(O)c1ccc(O)c(O)c1 | inactive |
| CC(C)(C)NC(N)=O | inactive |

| Compound | Potency |
| --- | --- |
| Cc1cc(-c2ccc(N=Nc3cc(S(=O)(=O)O)c4ccccc4c3N)c(C)c2)ccc1N=Nc1cc(S(=O)(=O)O)c2ccccc2c1N | inactive |
| O=C(Oc1ccccc1)c1ccc2ccccc2c1O | inactive |
| CC(NC(CCc1ccccc1)C(=O)O)C(=O)N1C(=O)N(C)CC1C(=O)O (centres undefined) | inactive |
| O=C(O)c1cccc(Cl)n1 | inactive |
| O=C1CCCCCCCCCCCC(=O)OCCO1 | inactive |
| CCC(COC(=O)CCS)(COC(=O)CCS)COC(=O)CCS | inactive |
| CCCCC(C=O)CC (centres undefined) | inactive |
| CCCCC(CC)CN=C(N)NC(N)=NCCCCCCN=C(N)NC(N)=NCC(CC)CCCC (centres undefined) | 16.8 µM (active) |
| Cc1ncc([N+](=O)[O-])n1C | inactive |
| O=C(c1ccccc1)c1ccccc1O | inactive |
| COC(=O)CCCCCCCCC(=O)OC | inactive |
| Cc1cc2c(cc1S(N)(=O)=O)S(=O)(=O)CCC2 | inactive |
| CC(=O)Oc1ccc(C)cc1 | inactive |
| CCCCOCCOC(=O)c1ccccc1C(=O)OCCOCCCC | inactive |
| Cc1ccc(C=O)cc1C | inactive |
| Cc1cc(CCN2CCN(c3nsc4ccccc34)CC2)cc2c1NC(=O)CC2(C)C | 68.6 µM (active) |
| CC(CC(C)(C)C)CC(C)(C)CC(C)(C)C (centres undefined) | inactive |
| Cc1cc(C)c(O)c(C(C)(C)C)c1 | inactive |
| CCC(=O)c1ccc(O)cc1 | inactive |
